Yp Topo-I inh = Y. pestis Topo-I inhibition via cleavage products; 360,000 compounds, 0.064% hits; activity, % at 10 µM; Y. pestis Topo-I cleavage product accumulation, plate reader; in the data active = activity above about 50%, passing the limit was not always enough
Mtb BioA inh = blocks M. tuberculosis BioA enzyme activity; 360,000 compounds, 0.096% hits; AID 602481; inhibition, % at 9.99 µM; purified M. tuberculosis BioA enzyme, plate reader; in the data active = inhibition above about 40%
BJeLR viability = BJeLR cell viability loss; BJeLR (HRASV12) viability, CellTiter-Glo ATP luminescence, 48 h; inhibition, % (test concentration not listed); 300,000 compounds, 0.17% hits; AID 1554; in the data active = inhibition above about 50%
PfHsp40 rescue = restores yeast growth despite PfHsp40 toxicity; 340,000 compounds, 0.68% hits; growth rescue, % at 12.5 µM; AID 504582; S. cerevisiae expressing PfHsp40, growth rescue, ATP luminescence; in the data active = growth rescue above about 28%, passing the limit was not always enough;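 also: yeast W303a lacking pdr1 and pdr3 grown in galactose medium; growth measured after three days at 30 °C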
MazF activator = activators of E. coli MazEF toxin-antitoxin RNase. P0AE70. FAM/BHQ RNA-DNA oligo cleavage fluorescence, 5 h. activation, % at 20 µM. 350,000 compounds, 0.32% hits; in the data active = activation above about 50%
Target sequence (P0AE70 whole entry, looked up): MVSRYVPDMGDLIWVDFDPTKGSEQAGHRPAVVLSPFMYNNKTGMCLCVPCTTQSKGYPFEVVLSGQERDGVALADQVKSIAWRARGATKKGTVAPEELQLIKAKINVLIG
SARS 3CLpro inh = SARS-CoV 3CLpro protease inhibition; 290,000 compounds, 0.14% hits; inhibition, % at 6 µM; AID 1706; P0C6X7; recombinant SARS-CoV 3CLpro, quenched FRET peptide cleavage; in the data active = inhibition above about 12%
The depositor's hits bear a star; ? = inconclusive; nt = no result given. An excerpt weighted towards active compounds, which were near 1.1% of everything screened.

SMILES	Yp Topo-I inh	Mtb BioA inh	BJeLR viability	PfHsp40 rescue	MazF activator	SARS 3CLpro inh
O=C(C[C@H]1C[C@@H]2c3cc(NC(=O)Nc4ccccc4F)ccc3O[C@@H]2[C@@H](CO)O1)NC1CCCC1	nt	0	nt	nt	nt	nt
COc1cc(N=Nc2ccccc2C(=O)O)ccc1O	5	2	-9	-1	-3	4
O=S(=O)(N[C@@H]1CC[C@H](CCn2cc(C3(O)CCCC3)nn2)O[C@H]1CO)c1ccccc1	nt	-4	nt	nt	nt	nt
COc1ccc(C(=O)Nc2ccc3c(c2)C(=O)N(C)[C@H]2CC[C@H](CC(=O)NCC4CC4)O[C@H]2CO3)cc1	nt	1	nt	nt	nt	nt
CCCN(C)C[C@H]1OCCCC[C@H](C)Oc2ccc(NC(=O)c3ccccc3)cc2C(=O)N([C@@H](C)CO)C[C@H]1C	nt	-2	nt	nt	nt	nt
CO[C@H]1CN(C)C(=O)c2ccc(NS(C)(=O)=O)cc2OC[C@H](C)N(C)C[C@H]1C	nt	-3	nt	nt	nt	nt
CCN(CC)c1ccc(/C=C/c2ccc3ccc(OC)cc3[n+]2CC)cc1	-8	7	43	321*	39	-8
Oc1ccc(CN2CCCc3ccccc32)c2cccnc12	-13	nt	-4	38*	1	9
CCN1/C(=C/c2ccc3cccc(C)c3[n+]2CC)Sc2ccccc21	9	4	34	-1	73*	-11
CCN(CC)S(=O)(=O)c1cccc(NC(=O)C(=O)c2c(-c3ccccc3)cc3ccccn23)c1	-3	-1	0	2	-2	9
CC(C)(C)c1ccc(C(=O)C2CCCN(C(=O)C3CCOCC3)C2)cc1 (stereo not drawn)	26	0	-9	2	73*	-4
O=C(Cc1n[nH]c(=O)c2ccccc12)OCC(=O)c1ccc2c(c1)OCCO2	2	0	36	96*	-3	2
CC(=O)Nc1cccc(C(=O)/C=C/c2ccc(/C=C/C(=O)c3cccc(NC(C)=O)c3)cc2)c1	nt	nt	81*	nt	nt	0
Cc1ccc(-c2cc(-c3ccc(F)cc3)n[nH]2)c(O)c1	-5	1	5	180*	14	4
Cc1nc2ccc(NC(=O)c3ccc(Cl)c(NC(=O)c4cccs4)c3)cc2s1	-5	0	3	2	-7	-5
CCC(=O)O[C@]1(C(=O)SCF)[C@H](C)C[C@H]2[C@@H]3C[C@H](F)C4=CC(=O)C=C[C@]4(C)[C@@]3(F)[C@@H](O)C[C@@]21C	nt	nt	-9	nt	nt	nt
C=C(C)n1c(=O)n(Cc2ccc(C)cc2)c2ccccc21	25	0	-4	6	-4	6
COc1ccc2c(c1)OC[C@H]1[C@H]2N2C(=O)c3cc(Br)ccc3NC(=O)[C@@]2(C)[C@H]1c1ccccc1	13	0	nt	333*	-6	nt
O=C(C[C@H]1C[C@H]2c3cc(NC(=O)c4cccnc4)ccc3O[C@H]2[C@@H](CO)O1)NCc1cc(F)ccc1F	nt	3	nt	nt	nt	nt
O=c1c2c(-c3ccc(Cl)cc3)csc2ncn1/N=C/c1cccc([N+](=O)[O-])c1O	-18	nt	0	280*	0	1
CS(=O)(=O)N(Cc1ccc(C(=O)Nc2ccccc2Sc2ccccc2)cc1)c1ccccc1	?	nt	1	1	2	13*
COc1ccc(-c2c(C#CC(C)(C)O)c3ccccc3n2C)cc1	38	0	nt	0	-2	nt
Cc1ccc2cc(CN(Cc3cccs3)Cc3nnnn3CC3CCCO3)c(=O)[nH]c2c1C (stereo not drawn)	23	0	-3	73*	-1	3
Cc1ccc2nc(N3C(=O)C(O)=C(C(=O)c4ccco4)C3c3cccs3)sc2c1 (stereo not drawn)	11	nt	-7	0	110*	2
C[C@@H]1CN([C@@H](C)CO)C(=O)c2cc(NC(=O)C3CCCCC3)ccc2O[C@@H](C)CCCCO[C@@H]1CN(C)C(=O)Nc1ccc(F)cc1	nt	-2	nt	nt	nt	nt
C/C=C/c1ccc2c(c1)O[C@@H](CN(C)Cc1ccncc1)[C@H](C)CN([C@@H](C)CO)S2(=O)=O	nt	8	nt	nt	nt	nt
N#Cc1c(-c2ccc(Cl)cc2)n(O)c2ccccc12	-6	nt	nt	284*	7	nt
CC1Oc2ccccc2C=C1/C=N/Nc1ccc(C(=O)O)cc1 (stereo not drawn)	-1	1	-5	342*	2	5
O=C(Cc1cccs1)NNC(=S)NCc1ccc(Cl)cc1	-3	1	-3	72*	2	3

Screening results as filed in PubChem BioAssay.
